Assay outcomes as filed in PubChem.
Compounds with a hit are over-represented: about 3.8% of the library has one in this group of screens.
KAT2A inh – blocks human GCN5L2 histone acetyltransferase; Potency, µM (titrated, usually from 58.9 µM), actives largely listed as inhibitors; GCN5L2 HAT assay, ThioGlo1 CoA-SH fluorescence; 0.21% of 390,000 active; Q92830; AID 504327
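Free CoA generated was detected with ThioGlo1 (50uM) fluorescence at Ex340nm/Em540nm, read immediately and after 20 min at room temperature. Enzyme, 20 nM in HEPES pH 7.5 buffer, saw compounds 15 min before adding 75uM H3(1-25) peptide and 70uM acetyl-CoA.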
GLS inh – inhibitors of human glutaminase (GLS) | O94925 | GLS enzymatic activity, qHTS titration | 0.21% of 410,000 active | Potency, µM (series often up to 45.5 µM), usual class: inhibitors
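Read-out is an Amplex red fluorescence increase coupled through glutamate oxidase and HRP, measured before and after 30 min room-temperature incubation. hKGA is in 45 mM KH2PO4 (pH 8.2) with 0.02% Tween-20; glutamine added as 1mM solution.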
TrxR1 inh – blocks rat thioredoxin reductase 1 | recombinant rTrxR1, NADPH fluorescence consumption, selenite substrate | O89049 | 1% of 390,000 active | Potency, µM (highest dose often 114 µM), usual class: inhibitors; note: nearly all actives have a fitted effect of over 65% in size
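Rat TrxR1 (90 nM in the dispensed reagent) was pre-reduced with 400 uM NADPH for 5 min at room temperature, then incubated with compound for 15 min. After 400 uM selenite was added, NADPH fluorescence (Ex 340/Em 450 nm) was followed for 8 min.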
Sfp inh – blocks B. subtilis Sfp PPTase activity | Biochemical Sfp PPTase activity, qHTS | Potency, µM, usual class: inhibitors | 3.5% of 310,000 active | AID 1490;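 note: the enzyme is Sfp with the accession as filed and its product quenches rhodamine fluorescence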
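Reaction rates are the 30-min fluorescence difference (ex 525, em 598 nm) in wells containing 15 nM Sfp, 5 uM rhodamine-CoA and 12.5 uM BHQ-2-YbbR at pH 7.6 with 10 mM MgCl2.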
TrxR1 substrate – rat thioredoxin reductase 1 substrate activity | 0.01% of 390,000 active | Potency, µM (titrated, usually from 114 µM) | AID 588456 | purified TrxR1 substrate turnover, NADPH consumption readout; note: nearly all actives have a fitted effect of over 50% in size
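Rat TrxR1, dispensed at 90 nM, was prereduced with 400 uM NADPH (final) for 5 min at ~22 deg C, then incubated with compound 15 min before 400 uM selenite. A first-read NADPH fluorescence drop versus no-compound background flagged substrates.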
VDR inhibitor – vitamin D3 receptor (human) inhibition | Potency, µM, hits mostly inhibitors | AID 504847 | 0.93% of 400,000 active | VDR-SRC2-3 peptide fluorescence polarization, 2 h
Target sequence (P11473 whole entry, looked up): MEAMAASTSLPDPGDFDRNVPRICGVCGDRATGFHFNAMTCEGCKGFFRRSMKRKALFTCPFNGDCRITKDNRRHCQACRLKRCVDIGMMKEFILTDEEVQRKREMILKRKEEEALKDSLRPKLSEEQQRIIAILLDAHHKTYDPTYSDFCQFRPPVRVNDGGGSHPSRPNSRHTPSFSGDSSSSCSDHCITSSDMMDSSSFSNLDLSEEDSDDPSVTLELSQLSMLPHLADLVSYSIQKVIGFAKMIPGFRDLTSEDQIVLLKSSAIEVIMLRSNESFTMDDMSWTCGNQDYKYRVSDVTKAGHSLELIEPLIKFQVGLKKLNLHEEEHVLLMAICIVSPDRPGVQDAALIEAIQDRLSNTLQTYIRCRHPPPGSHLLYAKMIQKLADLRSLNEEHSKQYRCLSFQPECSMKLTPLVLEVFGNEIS
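The screen uses fluorescence polarization to detect compounds that interfere with recruitment of the SRC2-3 coactivator peptide to VDR; plates are read after 2 h at room temperature.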
USP1-UAF1 confirm – blocks human USP1/UAF1 cleavage of Ub-Rhodamine. Potency, µM (highest dose often 56.8 µM), hits mostly inhibitors. shares compounds with VDR inhibitor. Ub-Rhodamine cleavage, fluorescence kinetic read. 50% of 50 active
VDR confirm – inhibits human vitamin D receptor, primary hit validation; shares compounds with VDR inhibitor; VDR-coactivator inhibition assay, qHTS confirmation; Potency, µM, actives largely listed as inhibitors; 89% of 840 active; AID 602199
VDR FP – VDR (human) coactivator binding inhibition, fluorescein polarization; shares compounds with VDR inhibitor; VDR-coactivator binding, fluorescein fluorescence polarization; Potency, µM (top dose mostly 57.1 µM), hits mostly inhibitors; 48% of 840 active; AID 602200
VDR bla – confirmation of human vitamin D receptor inhibitors in reporter cells; shares compounds with VDR inhibitor; VDR beta-lactamase reporter cells, FRET ratio; cells co-treated with VDR agonist LG190178; Potency, µM (series often up to 46.1 µM), most hits filed as inhibitors; 23% of 840 active; AID 602202
VDR cytotox – cell toxicity, VDR inhibitor hit counter-screen | 18% of 840 active | Potency, µM (highest dose often 48.3 µM), usual class: cytotoxic | cytotoxicity counter-screen, cell viability, qHTS | shares compounds with VDR inhibitor | AID 602204; note: nearly all actives have a fitted effect of over 75% in size
Of the large screens only hits and unclear results are named; the others gave an inactive call (follow-up assays come after a bar, where shown). Calls come from the whole dose curve; as a rule, active = well fitted curve in the direction sought with a large enough effect; inconclusive = small, poorly fitted or top-dose-only effect, or another doubt; inactive = no such curve, though single readings can be large; an effect the other way counts as inactive or inconclusive.

CCOC(=O)CS(=O)(=O)c1nc(-c2ccc(F)cc2)cc(C(F)(F)F)n1	TrxR1 inh inconclusive, VDR inhibitor inconclusive
CCn1nnnc1SCC(=O)c1cccc(OC)c1	none
CC(C)Oc1ccc(C(=O)/C=C2/C(=O)Nc3ccccc32)cc1	VDR inhibitor 28µM | VDR confirm 15 | VDR FP 10µM | VDR bla inactive | VDR cytotox inconclusive
O=C(Nc1nc2ccccc2[nH]1)c1cccc([N+](=O)[O-])c1	none
Cc1ccc(/C=C/C(=O)OCC(=O)N(CC(C)C)c2c(N)n(Cc3ccccc3)c(=O)[nH]c2=O)o1	none (no result: Sfp inh)
COc1ccc(/C=N/N2CCOCC2)cc1OCc1ccccc1	none
CN1CCN(C(=O)c2ccc(-c3cnn(C)c3)c3ccoc23)CC1	none (no result: KAT2A inh, TrxR1 inh, Sfp inh, TrxR1 substrate, VDR inhibitor)
O=C1NN(c2ccc(F)c(Cl)c2)C(=O)/C1=C\c1cccc(OC(=O)c2cccs2)c1	TrxR1 inh inconclusive, VDR inhibitor 22.4µM | VDR confirm 10.6 | VDR FP inconclusive | VDR bla inactive | VDR cytotox inactive
COc1ccc(-c2cc(N)n(S(=O)(=O)c3c(F)c(F)c(F)c(F)c3F)n2)cc1OC	TrxR1 inh 2.8µM, VDR inhibitor inconclusive | VDR confirm 5 | VDR FP 7.1µM | VDR bla 5.8µM | VDR cytotox 21µM
CN1CCC2(CC1)N=C(c1ccc(F)cc1)C(=S)N2C(=O)c1ccccc1	TrxR1 inh 5µM, Sfp inh 50µM, VDR inhibitor 45µM | VDR confirm 19 | VDR FP inconclusive | VDR bla inactive | VDR cytotox inconclusive
Cc1ccc(NC(=O)CN2C(=O)N/C(=C/c3cc(C)n(-c4ccc(C(=O)O)cc4)c3C)C2=O)cc1	KAT2A inh inconclusive
CCC(C)(C)c1nnc(NC(=O)C2CCN(C(=O)c3ccco3)CC2)s1	VDR inhibitor 50µM | VDR confirm 6.7 | VDR FP inconclusive | VDR bla inactive | VDR cytotox inactive
Cc1ccccc1OCc1nc2ccc(S(=O)(=O)N3CCOCC3)cc2[nH]1	Sfp inh 39.8µM, VDR inhibitor 39.8µM | VDR confirm 21.2 | VDR FP inconclusive | VDR bla inactive | VDR cytotox inactive
CN(C)S(=O)(=O)c1ccc2c(c1)/C(=C/c1cc3c([nH]1)CCCC3)C(=O)N2	TrxR1 inh inconclusive (no result: Sfp inh) | USP1-UAF1 confirm 46.9µM
CCOC(=O)c1c(NC(=S)Nc2ccc(Cl)cc2)sc2c1CCN(C)C2	TrxR1 inh inconclusive, Sfp inh inconclusive
COc1ccc(CN2C(=NC(=O)CCC3CCCC3)SC3CS(=O)(=O)CC32)cc1 (stereo not drawn)	none
O=C(/C=C1\C(=O)Nc2ccccc21)/C=C1\C(=O)Nc2ccccc21	TrxR1 inh 1µM, Sfp inh 1.4µM, VDR inhibitor 56µM | VDR confirm 12 | VDR FP inconclusive | VDR bla inconclusive | VDR cytotox inconclusive
CCOc1ccccc1C1N=C(c2ccc(OC)cc2)CC(c2ccccc2O)N1 (stereo not drawn)	VDR inhibitor inconclusive | VDR confirm inconclusive | VDR FP inconclusive | VDR bla inconclusive | VDR cytotox inactive
O=C(/C(=C/c1ccc(Cl)cc1)c1nc2ccccc2[nH]1)c1cccs1	TrxR1 inh inconclusive, VDR inhibitor 18µM | VDR confirm 9.5 | VDR FP inconclusive | VDR bla 6.5µM | VDR cytotox 8.2µM
FC(F)(F)c1cccc(Sc2nc(-c3ccccc3)nnc2C(F)(F)F)c1	VDR inhibitor 31.6µM | VDR confirm 15 | VDR FP inconclusive | VDR bla inconclusive | VDR cytotox inconclusive
Cc1ccc(CNc2ccc(N3C(=O)CC(C)C3=O)cc2[N+](=O)[O-])cc1 (stereo not drawn)	Sfp inh inconclusive
C=CCc1c(C)nc(-c2ccccc2)nc1Nc1ccc(O)cc1	none
NC(=O)COc1ccc(/C=C2\C(=O)ON=C2c2ccccc2)cc1	TrxR1 inh 28µM, VDR inhibitor inconclusive (no result: Sfp inh) | VDR confirm 8.9 | VDR FP 13µM | VDR bla inconclusive | VDR cytotox inconclusive
C=CCN1C(=O)/C(=N/n2cnnc2)c2ccccc21	VDR inhibitor 39.8µM | VDR confirm 16.8 | VDR FP inconclusive | VDR bla inactive | VDR cytotox inactive
COCCNC(=O)C(c1ccc(C)o1)N(Cc1ccco1)C(=O)c1snc(C(N)=O)c1N (stereo not drawn)	none
COc1ccc(/C=C2\C(=O)ON=C2c2ccccc2)cc1OC	TrxR1 inh 32µM, Sfp inh 22µM, VDR inhibitor 35µM | VDR confirm 19 | VDR FP inconclusive | VDR bla inactive | VDR cytotox inactive
COC(=O)c1cccc(Cn2c(Cl)c(/C=N/NC(=O)c3ccccc3Cl)sc2=O)c1	TrxR1 inh inconclusive
Cc1ccccc1NC(=O)CN1C(=O)S/C(=C\c2cccn2-c2cccc(C(=O)O)c2)C1=O	GLS inh inconclusive
CCN(CC(=O)Nc1ccc(NC(C)=O)cc1)CC(=O)Nc1ccccc1C(=O)c1ccccc1	none
O=S(=O)(NCc1ccncc1)c1ccc(S(=O)(=O)NCC2CCCO2)cc1 (stereo not drawn)	none
O=C(COC(=O)Cc1cccc(C(F)(F)F)c1)Nc1ccc2[nH]c(=O)[nH]c2c1	none (no result: Sfp inh)
COc1cc(C(C(=O)NC2CCCCC2)N(C(=O)c2snc(C(N)=O)c2N)c2ccc(C)cc2)ccc1O (stereo not drawn)	none
O=C1ON=C(c2ccccc2)/C1=C/c1ccco1	GLS inh inconclusive, Sfp inh 50µM, VDR inhibitor inconclusive | VDR confirm 8.4 | VDR FP inconclusive | VDR bla inactive | VDR cytotox inconclusive
Clc1cccc(Cc2c(C3CCCCC3)nc3ccc(Br)cn23)c1	none (no result: KAT2A inh, TrxR1 inh, Sfp inh, TrxR1 substrate, VDR inhibitor)
COc1cc(OC)c(/C=C/c2nccc3ccccc23)c(OC)c1	none (no result: KAT2A inh, GLS inh, Sfp inh, VDR inhibitor) | VDR confirm 8.9 | VDR FP 1.6µM | VDR bla 21µM | VDR cytotox inconclusive
